# Screening results (PubChem)
# Shown are actives, neighbours in structure and some others; about 7.6% of the full set was active somewhere.
# KB-3-1 cytotox – qHTS assay for MDR1-selective chemotherapeutics: Primary screen using the parental adenocarcinoma cell KB-3-1; 400,000 tested, 1.4% active; AID 1347075, 2019; KB-3-1 viability, CellTiter-Glo ATP luminescence, 72 h; Potency, µM (titrated, usually from 46.1 µM), hits mostly cytotoxic; note: nearly all actives have a fitted effect of over 60% in size
#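 KB-3-1 cells, DMEM (no phenol red) + 10% FBS; compound by pin transfer, 72 h, 37 °C. Readout: CellTiter-Glo luminescence after 10 min. Data normalized, curve-fitted.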
# KB-V1 cytotox – qHTS assay for MDR1-selective chemotherapeutics: Primary screen using the drug-selected MDR subline cells KB-V1 | KB-V1 MDR cells viability, CellTiter-Glo, 72 h | Potency, µM (top dose mostly 46.1 µM), hits mostly cytotoxic | 400,000 tested, 3.4% active; note: nearly all actives have a fitted effect of over 60% in size
#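 Following 72 h at 37 degrees C with compound, KB-V1 cell viability was read by CellTiter-Glo luminescence, medium being phenol-red-free DMEM plus 10% FBS; concentration-response parameters came from normalized, curve-fitted qHTS data.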
# hERG WT inh – qHTS for Inhibitors of KCHN2 3.1: Wildtype qHTS | 340,000 tested, 0.37% active | U2OS, BacMam KCNH2, thallium flux FluxOr; hits give low values | activity change, % at 1.84 µM;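 active = maximum activity change below -70%; inconclusive = maximum activity change between -70% and -50%; inactive = maximum activity change above -50%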
#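 U2OS cells transduced with wild-type KCNH2 virus are loaded with FluxOr dye for 45 min, and thallium flux is measured in kinetic reads before and after stimulation buffer. Rate constants are normalized to DMSO controls.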
# KCNH2 3.1 inh – qHTS for Inhibitors of KCHN2 3.1: Mutant qHTS; Potassium voltage-gated channel subfamily H member 2, brain isoform KCNH2 3.1 (human); U2OS KCNH2 3.1, thallium flux FluxOr; hits give low values; activity change, % (tested at about 1.8 µM); 340,000 tested, 0.95% active;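 active = maximum activity change below -70%; inconclusive = maximum activity change from -70% to -50%; inactive = maximum activity change above -50%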;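 note: thallium influx rate constant from kinetic fluorescence after stimulation buffer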
#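 Steps: virus added to U2OS suspension (4 h, RT, dark); medium with 10% FBS added, cells plated, 37 C overnight; FluxOr/Red40 loading buffer 45 min RT; stimulation buffer, 2 min kinetic read; rate constant normalized.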
# MCF10A rereplic – A quantitative high throughput screen for small molecules that induce DNA re-replication in MCF 10a normal breast cells; MCF 10A DNA re-replication, Hoechst nuclear intensity, 48 h; Potency, µM (top dose mostly 46.1 µM), hits mostly activators; 350,000 tested, 2.9% active; note: nearly all actives have a fitted effect of over 50% in size
# SW480 rereplic – A quantitative high throughput screen for small molecules that induce DNA re-replication in SW480 colon adenocarcinoma cells; SW480 DNA re-replication, Hoechst DNA content imaging, 48 h; 340,000 tested, 1.8% active; Potency, µM (series often up to 46.1 µM), hits mostly activators; note: nearly all actives have a fitted effect of over 55% in size
#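 Image-based DNA-content assay: after two days of treatment, nuclei were labelled with the DNA dye Hoechst and imaged, and hits were compounds raising the count of nuclei showing high fluorescence intensity.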
# Hits are given with their value; . = inactive; ? = inconclusive; / = not tested or not shown; ! = not confirmed by another sample; [ ] = remark or other dose. Unless noted, calls come from the whole dose curve; as a rule, active = well fitted curve in the direction sought with a large enough effect; inconclusive = small, poorly fitted or top-dose-only effect, or another doubt; inactive = no such curve, though single readings can be large; an effect the other way counts as inactive or inconclusive.
SMILES,KB-3-1 cytotox,KB-V1 cytotox,hERG WT inh,KCNH2 3.1 inh,MCF10A rereplic,SW480 rereplic
COc1cccc(CC(=O)NN2C(=O)NC3(CCCCC3)C2=O)c1,.,.,.,.,.,.
CCc1cc(C(=O)NCc2ccccc2)no1,.,.,/,/,/,/
N#Cc1cn(-c2ccccc2)nc1-c1ccc2c(c1)OCCO2,.,.,.,.,10.3µM,.
O=C1c2c(-c3ccc(Br)cc3)noc2CCN1Cc1cn(-c2ccc(Cl)cc2)nn1,20.6µM,18.4µM,/,/,/,/
Cc1ccc(CS(=O)(=O)CCC(=O)NCc2ccccc2Cl)cc1,.,?,.,-73,.,?
CC/C(C)=N/Nc1nc(-c2cc3cccc(OC)c3oc2=O)cs1,.,.,.,.,.,.
Cc1nn(C)c(C(=O)Nc2c(C)nn(Cc3c(F)c(F)c(F)c(F)c3F)c2C)c1Br,.,.,.,.,.,.
Cn1c(=O)n(C)c2cc(NC(=O)COc3ccccc3)ccc21,.,.,.,.,.,.
CC(C)(C)c1cc(C(=O)Nc2ccccc2)ccn1,.,21µM,.,.,.,.
O=C(Nc1ccccc1C(F)(F)F)Nc1c[nH]c(=O)[nH]c1=O,.,.,/,/,/,/
Cc1ccc(NC(=O)C2C(c3ccccc3)C=CC(c3ccccc3)C2C(=O)O)cc1 (configuration not stated),.,.,.,.,.,.
CC(C)(C)OC(=O)N1CCC2(CC1)C(C#N)=C(N)OC1=C2C(=O)CCC1,.,.,.,.,.,.
COc1ccc2c(c1OC)C(=O)OC2[C@H]1c2c(cc3c(c2OC)OCO3)CCN1C (some centres not stated),/,/,/,/,.,.
COc1cccc2c(=O)c3c(cnn3C)n(C)c12,.,21µM,.,.,?,.
CCOC(=O)Cc1csc(NC(=O)c2ccc(N3CCOCC3)cc2[N+](=O)[O-])n1,.,.,.,.,.,?
O=C(NCc1ccc(F)c(F)c1)C1Cc2c(-c3ccc4c(c3)OCO4)ccnc2O1 (configuration not stated),8.2µM,4.1µM,/,/,/,/
Cc1occc1C(=O)N/N=C/c1ccc(OCc2ccccc2)cc1,.,.,.,.,.,.
Cc1noc(C)c1COC(=O)c1cccc(N(C)C)c1,.,.,.,.,.,.
CCCc1cc(=O)[nH]c(SCC(=O)NC2CCCCCCC2)n1,.,.,.,.,.,.
Oc1cccc(/C=N/Nc2nn3cnnc3c3ccccc23)c1,.,.,.,-114,.,.
Cc1c(C(=O)N2CCc3ccccc32)oc2ccccc12,.,18.4µM,.,.,.,.
CCCCc1nc2cc(C(=O)N3CCN(c4nc(C)cnc4C)CC3)ccc2o1,?,.,.,-77,.,.
COc1ccc(Cl)cc1S(=O)(=O)NC(C)C(=O)NCCCn1ccnc1 (configuration not stated),.,.,.,.,.,.
COc1ccc(N2C(=O)CCC(C(=O)NCCCN3CCC(C)CC3)C2c2ccc(OC)c(OC)c2)cc1 (configuration not stated),.,?,.,.,.,.[1.84 µM]
COc1ccc2cc(C(c3nnnn3CCc3ccccc3)N3CCCC(C)C3)c(=O)[nH]c2c1 (configuration not stated),.,18µM,.,.,.,.
Brc1ccc2c(c1)C(c1cccs1)=NNC(c1cccnc1)=N2,.,20.6µM,.,.,.,.
c1ccc2c3n(nc2c1)CCCO3,.,.,.,.,?,.[9.22 µM]
